Assay results: PubChem BioAssay
“And” between values parts separate entries of the source, which are not always exact repeats. Equal entries are not always repeated. The source made the active and inactive calls.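 The calls were made as follows, unless noted: active = normalized viability below 100% at a tested concentration; inactive = the rest.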

Tests used:
[1] = stimulators of nuclear beta-catenin in C2C12, primary screen, imaging, WNT3A-conditioned medium, mouse C2C12, NPC library (AID 1117326; in the data active = nuclear beta-catenin stimulation mostly above about 4.2%, no sharp cut-off; inactive = mostly below about 10%); conditions: stronger effect = higher value
[2] = stimulators of insulin release from INS-1E, primary screen, cell-based, 5 mM glucose, NPC library (AID 1117329;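 active = compound raises insulin release from rat beta cells at 5 mM glucose, no numeric limit stated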); conditions: rat INS-1E insulin secretion, at 10 µM, stronger effect = higher value
[3] = growth inhibition of GSK3B-pretreated HCT116 cells – cell-based, CellTiter-Glo, 0.2 to 20 µM (AID 1117336;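 active = compounds lowering colon cancer cell viability after pretreatment blocking the GSK3B kinase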); conditions: HCT116 viability after GSK3B inhibitor, at 20 µM, stronger effect = higher value
[4] = inhibition of endothelial tube formation, primary screen, imaging, VEGF stimulated, CD31 staining, tube area, NPC library (AID 1117340;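 active = compound that reduces growth-factor-driven endothelial tube area in a mixed cell culture, no cutoff stated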); conditions: VEGF-stimulated ADSC/ECFC co-culture, at 10 µM, stronger effect = higher value
[5] = glucagon-like peptide 1 release enhancers, primary assay, NCI-H716 cell line, NPC library (AID 1117341;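 active = compound raises GLP1 secretion from the human gut endocrine cells, with no numeric limit stated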); conditions: NCI-H716 cells, at 10 µM, stronger effect = higher value
[6] = HCT116 colon cancer cell growth inhibition, primary screen, CellTiter-Glo luminescence, NPC library (AID 1117342;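 active = compounds that lower survival of HCT116 colon cancer cells in the luminescence readout, no numeric limit stated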); conditions: at 20 µM (top of the series)
[7] = CellTiter-Glo luminescent readout of SW480 viability loss, NPC library primary (AID 1117343;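 active = compounds that lower viability of the colon cancer cells in the luminescence readout, with no numeric limit stated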); conditions: CellTiter-Glo luminescence; at 20 µM (top of the series)
[8] = decreased DLD-1 cellular survival, CellTiter-Glo luminescent readout, NPC compound collection, primary HTS (AID 1117346;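 active = compounds that lower survival of DLD-1 colon cancer cells in the luminescence readout, no cutoff given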); conditions: DLD-1 viability, CellTiter-Glo luminescence; at 20 µM (top of the series)
[9] = target: 6-phosphogluconate dehydrogenase, decarboxylating (Homo sapiens) (UniProt P52209); test: 6PGD enzyme inhibitors, primary screen, biochemical, human, recombinant enzyme, NADPH absorbance (AID 1159550;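 active = at least 20% inhibition of 6-phosphogluconate dehydrogenase activity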); conditions: recombinant 6PGD, NADPH absorbance 341 nm; at 10 µM; stronger effect = higher value
6-phosphogluconate dehydrogenase, decarboxylating (Homo sapiens), sequence (P52209 whole entry, looked up): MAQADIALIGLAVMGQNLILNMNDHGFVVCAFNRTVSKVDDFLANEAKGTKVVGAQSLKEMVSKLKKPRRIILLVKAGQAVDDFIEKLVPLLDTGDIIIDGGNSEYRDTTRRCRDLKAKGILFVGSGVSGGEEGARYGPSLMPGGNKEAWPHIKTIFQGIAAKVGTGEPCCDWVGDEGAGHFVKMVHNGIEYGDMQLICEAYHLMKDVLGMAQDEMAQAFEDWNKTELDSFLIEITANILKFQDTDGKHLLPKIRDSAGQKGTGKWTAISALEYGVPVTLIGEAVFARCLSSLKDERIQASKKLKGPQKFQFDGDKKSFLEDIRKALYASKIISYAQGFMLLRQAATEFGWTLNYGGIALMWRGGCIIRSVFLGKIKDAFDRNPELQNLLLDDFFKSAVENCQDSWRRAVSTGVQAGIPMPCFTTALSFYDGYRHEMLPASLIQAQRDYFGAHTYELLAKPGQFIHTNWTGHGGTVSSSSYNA

[10] = modulation of C. elegans fzo-1 (AID 1259413; call rule not given here;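 also: fzo-1 mutant C. elegans worms in liquid wells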); conditions: C. elegans fzo-1 modulator screen, mean read-out; stronger effect = higher value
[11] = differential killing of epithelial or mesenchymal cells, primary screen, imaging, PC-3E GFP, TEM4-18 mCherry, co-culture (AID 1345086;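 active = compounds killing one labelled cell type while sparing the other, by normalised counts and ratio limits, not self-fluorescent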;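 as to all read-outs here: cells exposed to compound for 72 h before imaging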;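 as to red/green cell ratio (normalised): normalised mesenchymal count divided by normalised epithelial count so high means epithelial killing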); conditions: imaging cell counts, at 1 µM; for red/green cell ratio (normalised): actives lie on both sides, counts scaled to control wells, 1 = unselective
[12] = sensitizers of A549 cells to miR-34 induction, primary screen, imaging, A549 dox-inducible miR-34, nuclei and caspase counts (AID 1347080;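 active = compounds whose cell count with miR-34 switched on is under 0.7 times the count with it off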); conditions: A549 miR-34 inducible, Hoechst nuclei count, 48 h
[13] = survival rescue of mitochondrial mutant cells in low glucose, primary screen, MELAS cybrids, Rieske KO mouse fibroblasts, CellTiter-Glo (AID 1508586;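 active = mean z-score across replicates of 1.96 or higher in either the MELAS or the Rieske mutant cell line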;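 also: z relative to plate mean and SD of compound and empty wells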)
[14] = target: NAD(+) hydrolase SARM1 (Homo sapiens) (UniProt Q6SZW1); test: SARM1 TIR NADase inhibitors, cell lysate, NAD-Glo luminescence (AID 1508614;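 active = compound whose remaining NAD level is above about 45 nM, limit read from the data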;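 also: higher remaining NAD means stronger inhibition of SARM1 NADase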); conditions: SAM-TIR HEK293T lysate NADase, at 1 µM, stronger effect = higher value
NAD(+) hydrolase SARM1 (Homo sapiens), sequence (Q6SZW1 whole entry, looked up, the tested form may be a part): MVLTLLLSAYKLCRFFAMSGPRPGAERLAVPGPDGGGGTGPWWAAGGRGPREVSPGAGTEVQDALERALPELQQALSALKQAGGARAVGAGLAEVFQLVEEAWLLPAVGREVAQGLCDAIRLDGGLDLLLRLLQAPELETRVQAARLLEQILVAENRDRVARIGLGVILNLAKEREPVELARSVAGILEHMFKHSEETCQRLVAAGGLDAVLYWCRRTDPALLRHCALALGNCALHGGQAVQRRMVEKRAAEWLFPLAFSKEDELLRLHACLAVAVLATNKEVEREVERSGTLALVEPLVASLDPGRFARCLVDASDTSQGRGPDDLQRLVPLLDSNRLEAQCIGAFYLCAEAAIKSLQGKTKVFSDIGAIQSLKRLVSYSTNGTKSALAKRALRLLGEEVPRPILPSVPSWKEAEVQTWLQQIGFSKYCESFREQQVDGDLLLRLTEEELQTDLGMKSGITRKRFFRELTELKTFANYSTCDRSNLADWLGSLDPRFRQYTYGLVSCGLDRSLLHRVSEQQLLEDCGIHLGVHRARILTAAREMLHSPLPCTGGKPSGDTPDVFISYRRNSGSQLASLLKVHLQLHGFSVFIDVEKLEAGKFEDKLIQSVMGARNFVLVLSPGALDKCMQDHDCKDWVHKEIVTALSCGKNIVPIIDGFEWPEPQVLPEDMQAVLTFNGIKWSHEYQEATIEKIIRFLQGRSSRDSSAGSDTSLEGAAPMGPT

[15] = target: Mitogen-activated protein kinase 7 (Homo sapiens) (UniProt Q13164); test: ERK5 transactivation activators in reporter cells, primary screen, cell-based, HTS (AID 1508626;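 active = luciferase signal above three times the same-plate solvent-only control wells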;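 also: luciferase driven by Gal4-ERK5 fusion binding five Gal4 sites before minimal TATA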); conditions: HeLa Gal4-ERK5 transactivation, 18 h, at 5 µM, stronger effect = higher value
Mitogen-activated protein kinase 7 (Homo sapiens), sequence (Q13164 whole entry, looked up, the tested form may be a part): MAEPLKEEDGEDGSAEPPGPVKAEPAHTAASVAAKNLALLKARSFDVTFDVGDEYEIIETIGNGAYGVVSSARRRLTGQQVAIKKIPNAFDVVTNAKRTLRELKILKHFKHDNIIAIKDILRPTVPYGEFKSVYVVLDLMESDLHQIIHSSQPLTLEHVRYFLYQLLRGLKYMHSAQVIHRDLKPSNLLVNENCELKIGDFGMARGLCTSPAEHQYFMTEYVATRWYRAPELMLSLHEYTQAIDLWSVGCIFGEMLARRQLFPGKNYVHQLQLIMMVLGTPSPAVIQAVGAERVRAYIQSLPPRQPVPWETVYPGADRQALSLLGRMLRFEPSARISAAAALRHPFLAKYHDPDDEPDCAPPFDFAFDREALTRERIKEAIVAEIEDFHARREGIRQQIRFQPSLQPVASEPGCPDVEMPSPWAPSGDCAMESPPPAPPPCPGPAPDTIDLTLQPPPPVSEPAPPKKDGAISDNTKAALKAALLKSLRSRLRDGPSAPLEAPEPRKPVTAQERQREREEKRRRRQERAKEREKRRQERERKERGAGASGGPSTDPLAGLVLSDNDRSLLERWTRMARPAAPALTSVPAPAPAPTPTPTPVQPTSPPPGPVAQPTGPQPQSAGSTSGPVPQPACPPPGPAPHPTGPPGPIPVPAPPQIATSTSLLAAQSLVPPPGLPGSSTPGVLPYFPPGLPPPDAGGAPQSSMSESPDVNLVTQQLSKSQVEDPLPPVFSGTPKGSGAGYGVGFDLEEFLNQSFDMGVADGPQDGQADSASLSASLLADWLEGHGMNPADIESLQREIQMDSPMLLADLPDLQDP

F380Y = test: modulators of BK channel variants, profiling panel, selectivity assay, cell-based, U2OS BacMam, thallium flux, beta subunits (AID 1259406;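 active = thallium flux through the channel raised or lowered by more than 3 SD from vehicle-only wells, actives on both sides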;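 also: initial slope of Thallos dye fluorescence rise after thallium is added; log ratio against the mean of 0.3% DMSO vehicle wells on the same plate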); conditions: at 30 µM
F380Y/beta1 = test: as above; conditions: at 30 µM
F380Y/beta2Delta = test: as above; conditions: at 30 µM
[16] = ovarian cancer cell viability with rucaparib, profiling panel, oncology-focused library, rucaparib conditional (AID 1508598); conditions: patient-derived ovarian cancer cells, CellTiter-Glo viability, 144 h, stronger effect = lower value
[17] = measured here: epithelial PC-3E GFP cell survival
[18] = measured here: mesenchymal TEM4-18 mCherry cell survival
[19] = MELAS cybrid survival, CellTiter-Glo 48 h, stronger effect = higher value
[20] = Rieske KO mouse fibroblast survival, CellTiter-Glo 72 h

CN(C)CCc1c[nH]c2ccc(C[C@H]3COC(=O)N3)cc12
11600: cell count ([12]; measured here: total cells with miR-34 induction, stronger effect = lower value)
13300: cell count ([12]; measured here: total cells without miR-34 induction)
1.8%: nuclear beta-catenin stimulation ([1]; stimulation, at 2 µM)
inactive: nuclear beta-catenin stimulation ([1]; at 10 µM) 0.3% | insulin secretion stimulation [2] 1.2% | viability decrease [3] 14.8% | tube area decrease [4] -1.1% | GLP1 secretion stimulation [5] -0.5% | inhibition of viability [6] 13.1% | viability decrease (inhibition) [7] 26.5% | viability decrease (inhibition) [8] 24.6% | inhibition [9] 8.76% | mean signal [10] 245 | red/green cell ratio (normalised) [11] 0.98 | fold change ([12]; stronger effect = lower value, cell number ratio, induced over uninduced) 0.877 | z-score [13, 19] 0.816 | remaining NAD [14] 10 nM | luciferase signal [15] 32 AU | log fold change Tl+ flux (F380Y) 0.0506 | log fold change Tl+ flux (F380Y/beta1) 0.00826 | log fold change Tl+ flux (F380Y/beta2Delta) -0.0158
1.39: fold change ([12]; measured here: relative caspase fold change +Dox/-Dox)
1.02: normalised cell number [11, 17]
-0.25: z-score [13, 20]
1: normalised cell number [11, 18]

Cc1ccccc1C(OCCN(C)C)c1ccccc1 (centres undefined)
0.85: normalised cell number [11, 18]
active: insulin secretion stimulation [2] 39.3%
1.7%: nuclear beta-catenin stimulation ([1]; stimulation, at 2 µM)
-0.358 and 0.0536: z-score [13, 20]
0.78: normalised cell number [11, 17]
inactive: nuclear beta-catenin stimulation ([1]; at 10 µM) 0.6% | viability decrease [3] -86.6% | tube area decrease [4] 2.8% | GLP1 secretion stimulation [5] 2.1% | inhibition of viability [6] 8.67% | viability decrease (inhibition) [7] 45.8% | viability decrease (inhibition) [8] -5% | inhibition [9] 5.27% | mean signal [10] 231 | red/green cell ratio (normalised) [11] 1.09 | z-score [13, 19] -0.259 and -1.08 | remaining NAD [14] 10 nM | luciferase signal [15] 40 AU | log fold change Tl+ flux (F380Y) 0.0933 and 0.0755 | log fold change Tl+ flux (F380Y/beta1) 0.00351 and 0.0509 | log fold change Tl+ flux (F380Y/beta2Delta) 0.0734 and 0.0188

CN(CCOc1ccc(CC2SC(=O)NC2=O)cc1)c1ccccn1 (centres undefined)
1.63: normalised cell number [11, 17]
inactive: nuclear beta-catenin stimulation ([1]; at 10 µM) 4.7% | insulin secretion stimulation [2] -0.5% | viability decrease [3] -166% | tube area decrease [4] -11.1% | GLP1 secretion stimulation [5] -2.5% | inhibition of viability [6] -4.27% | viability decrease (inhibition) [7] 17.9% | viability decrease (inhibition) [8] -28.4% | inhibition [9] -0.784% | mean signal [10] 290 | red/green cell ratio (normalised) [11] 0.92 | z-score [13, 19] -0.369 and -0.527 | viability ([16]; at 0.000305 µM, OCI-C5x cells, with rucaparib 10 µM, 100% = cells with rucaparib alone) 112% | viability ([16]; at 0.000305 µM, OCI-C5x cells, without rucaparib) 124% | viability ([16]; at 0.00122 µM, OCI-C5x cells, with rucaparib 10 µM, 100% = cells with rucaparib alone) 116% | viability ([16]; at 0.00122 µM, OCI-C5x cells, without rucaparib) 133% | viability ([16]; at 0.00122 µM, OCI-P5x cells, with rucaparib 20 µM, 100% = cells with rucaparib alone) 104% | viability ([16]; at 0.00122 µM, OCI-P5x cells, without rucaparib) 108% | viability ([16]; at 0.00488 µM, OCI-C5x cells, with rucaparib 10 µM, 100% = cells with rucaparib alone) 123% | viability ([16]; at 0.00488 µM, OCI-C5x cells, without rucaparib) 129% | viability ([16]; at 0.00488 µM, OCI-P5x cells, without rucaparib) 106% | viability ([16]; at 0.0195 µM, OCI-C5x cells, with rucaparib 10 µM, 100% = cells with rucaparib alone) 114% | viability ([16]; at 0.0195 µM, OCI-C5x cells, without rucaparib) 137% | viability ([16]; at 0.0195 µM, OCI-P5x cells, with rucaparib 20 µM, 100% = cells with rucaparib alone) 108% | viability ([16]; at 0.0195 µM, OCI-P5x cells, without rucaparib) 116% | viability ([16]; at 0.0781 µM, OCI-C5x cells, with rucaparib 10 µM, 100% = cells with rucaparib alone) 106% | viability ([16]; at 0.0781 µM, OCI-C5x cells, without rucaparib) 128% | viability ([16]; at 0.0781 µM, OCI-P5x cells, with rucaparib 20 µM, 100% = cells with rucaparib alone) 103% | viability ([16]; at 0.0781 µM, OCI-P5x cells, without rucaparib) 113% | viability ([16]; at 0.313 µM, OCI-C5x cells, with rucaparib 10 µM, 100% = cells with rucaparib alone) 110% | viability ([16]; at 0.313 µM, OCI-C5x cells, without rucaparib) 148% | viability ([16]; at 0.313 µM, OCI-P5x cells, with rucaparib 20 µM, 100% = cells with rucaparib alone) 106% | viability ([16]; at 0.313 µM, OCI-P5x cells, without rucaparib) 119% | viability ([16]; at 1.25 µM, OCI-C5x cells, with rucaparib 10 µM, 100% = cells with rucaparib alone) 107% | viability ([16]; at 1.25 µM, OCI-C5x cells, without rucaparib) 131% | viability ([16]; at 1.25 µM, OCI-P5x cells, with rucaparib 20 µM, 100% = cells with rucaparib alone) 101% | viability ([16]; at 1.25 µM, OCI-P5x cells, without rucaparib) 115% | viability ([16]; at 5 µM, OCI-C5x cells, with rucaparib 10 µM, 100% = cells with rucaparib alone) 106% | viability ([16]; at 5 µM, OCI-C5x cells, without rucaparib) 133% | viability ([16]; at 5 µM, OCI-P5x cells, with rucaparib 20 µM, 100% = cells with rucaparib alone) 103% | viability ([16]; at 5 µM, OCI-P5x cells, without rucaparib) 116% | remaining NAD [14] 10 nM | luciferase signal [15] 72 AU | log fold change Tl+ flux (F380Y) -0.00159 and 0.0548 | log fold change Tl+ flux (F380Y/beta2Delta) -0.0425 and 0.0999
0.76 and -1.4: z-score [13, 20]
1.5: normalised cell number [11, 18]
active: viability ([16]; at 0.000305 µM, OCI-P5x cells, with rucaparib 20 µM, 100% = cells with rucaparib alone) 91.6% | viability ([16]; at 0.000305 µM, OCI-P5x cells, without rucaparib) 99.1% | viability ([16]; at 0.00488 µM, OCI-P5x cells, with rucaparib 20 µM, 100% = cells with rucaparib alone) 96.3% | log fold change Tl+ flux (F380Y/beta1) 0.17 and 0.199
0.1%: nuclear beta-catenin stimulation ([1]; stimulation, at 2 µM)
